Drawing on PubChem BioAssay (NCATS), this text covers Potency for 40 molecules.

The structures appear in SMILES notation. Inconclusive results are not listed. Entries that show only a call come without a potency. Calls of active or inactive are those of the source. Calls follow the shape of the dose curve; as a rule, active = well fitted cell-killing curve with a large enough effect; inconclusive = small, poorly fitted or top-dose-only effect; inactive = flat fitted curve, though single readings scatter.
Potency is read from the fitted curve at half-maximal effect.

The nature of the test: qHTS of pediatric cancer cell lines to identify multiple opportunities for drug repurposing: Primary screen for U-2 OS cells (AID 1347096). Also: nearly all actives have a fitted effect of over 50% in size. The note with it: U-2 OS viability, CellTiter-Glo luminescence, 48 h; series mostly up to 46 µM. The source says:
Drug repurposing or repositioning has been offered as a strategy for drug development in oncology programs. This approach has special potential for childhood cancers and other rare or orphan diseases, where the expected return on new drug development has been a disincentive to pharmaceuticals.
In this project we exploit the poly-pharmacology of drugs to discover new indications via phenotypic screening of a panel of 19 well-characterized cell lines derived from solid tumors seen in children and adolescents. The goal is to identify approved drugs with previously unrecognized anticancer properties that has the potential to reveal new mechanisms and biological processes involved in carcinogenesis or drug resistance. We employed a titration-based paradigm (quantitative high-throughput screening or qHTS), where all compounds were tested at multiple concentrations for their effect on cell viability. Concentration-response curves (CRCs) were derived directly from the primary screen, and both potency and efficacy values were used to identify compounds with robust bioactivity profiles. We screened the NIH Chemical Genomics Center (NCGC) Pharmaceutical Collection (NPC) and Mechanism Interrogation Plate (MIPE) small molecule collections of approved and investigational compounds against these cell lines; and measured metabolically active cells after 48 hours of compound treatment as a proxy for cell viability.
Assay Submitter: Nathalia J. Martinez, National Center for Advancing Translational Sciences, National Institutes of Health, Rockville, MD, USA; email: natalia.martinez@nih.gov
[1] Shen, M et al. Quantitative high-throughput phenotypic screening of pediatric cancer cell lines identifies multiple opportunities for drug repurposing. Oncotarget 2017 Dec 19;9(4):4758-4772. PMID 29435139.
The cells were obtained from University of North Carolina (UNC), Pediatric Preclinical Testing Program (PPT), and Coriell Institute (CI).
qHTS cell viability assay:
Cells were assayed in growth media at a density of 500-1,000 cells/well. Five microliters of cells were dispensed into 1,536-well, white, solid-bottom, TC-treated plates (Greiner Bio One) using a multidrop dispenser and incubated at 37 degrees C, 5% CO2, under a humidified atmosphere for 5 hours. Twenty-three nanoliters of compounds and controls (neutral control DMSO or positive control bortezomib at final concentration of 2.3 µM) were subsequently transferred by Kalypsys pintool. For primary screens, the MIPE collection was tested at 11-point dilutions (final concentrations range from 0.78 nM to 46 µM) and the NPC collection at 8-point dilutions (final concentrations range from 0.59 nM to 46 µM). Compounds tested in follow-up screens were assayed at 11-point dilutions. Cells were incubated for 48 hours, followed by addition of 3 µL of CellTiter-Glo (Promega). After a 15 min incubation at room temperature, samples were analyzed for luminescence intensity using a ViewLux High-throughput CCD imager equipped with clear filters.
A general note: Quantitative high-throughput screening tests each substance at several concentrations.
As for `CN1CCN(C2=Nc3ccccc3Oc3ccc(Cl)cc32)CC1`, the Potency result was “inactive”. For the molecule `CC(=O)Oc1cc(C(C)C)c(OCCN(C)C)cc1C`, the Potency entry is “inactive”. With `Cc1cc(C)c(/C=C2\C(=O)Nc3ccccc32)[nH]1` the entry was “inactive”. With `CCn1cc(C(=O)O)c(=O)c2cc3c(cc21)OCO3` the entry was “inactive”. As for `O=C(CCNNC(=O)c1ccncc1)NCc1ccccc1`, the Potency result is “inactive”. In the case of `Cc1nc2c([nH]1)c(=O)n(C)c(=O)n2Cc1ccco1`, the Potency result is “inactive”. With `Cc1nnc(SCC2=C(C(=O)O)N3C(=O)[C@@H](NC(=O)Cn4cnnn4)[C@H]3SC2)s1` the entry was “inactive”; with `CO[C@@]1(NC(=O)CSCC#N)C(=O)N2C(C(=O)O)=C(CSc3nnnn3C)CS[C@@H]21`, “inactive”. Then `COCCCC/C(=N\OCCN)c1ccc(C(F)(F)F)cc1`, with “inactive”.

Consider `CN(C)CCOC(=O)COc1ccc(Cl)cc1`, for which the Potency entry was “inactive”.

On to `NS(=O)(=O)c1cc2c(cc1Cl)NC(C1CC3C=CC1C3)NS2(=O)=O` (stereo not given), for which the Potency entry was “inactive”. Consider `CC(C)NCC(O)c1cc(O)cc(O)c1` (stereo not given), for which the Potency result is “inactive”. As for `CCNC(=O)N1CCN(CCCC(c2ccc(F)cc2)c2ccc(F)cc2)CC1`, the Potency entry is “inactive”. As to `CN(C)CCCN1c2ccccc2Sc2ccc(C(F)(F)F)cc21`, the Potency entry is “inactive”. Consider `CN(C(=O)CCCOc1ccc2[nH]c(=O)ccc2c1)C1CCCCC1`, for which the Potency entry was “inactive”. Then `C[C@H](CS)C(=O)N1CCC[C@H]1C(=O)O`, with “inactive”. For the molecule `Cc1nc2ccccn2c(=O)c1CCN1CCC(C(=O)c2ccc(F)cc2)CC1`, the Potency result was “inactive”. As for `NC1=NCC2c3ccccc3Cc3ccccc3N12` (stereo not given), the Potency entry was “inactive”.

In the case of `C[C@@H](O)[C@H]1C(=O)N2C(C(=O)O)=C(SCCN=CN)C[C@H]12`, the Potency entry was “inactive”. With `C[n+]1cc2c3c(ccc2c2ccc4cc5c(cc4c21)OCO5)OCO3` the figure was 2910 nM (active). On to `CC(C)(C)NCC(O)c1cc(O)cc(O)c1` (stereo not given), for which the Potency result is “inactive”. Take `Cc1nc2sccn2c(=O)c1CCN1CCC(=C(c2ccc(F)cc2)c2ccc(F)cc2)CC1`: the Potency entry is “inactive”. For the molecule `NC/C=C/C(=O)O`, the Potency entry was “inactive”. `CC(C(=O)O)c1ccc(CC2CCCC2=O)cc1` (stereo not given): the Potency entry is “inactive”.

For `C[C@]12CCC(=O)C=C1CC[C@@H]1[C@@H]2CC[C@@]2(C)[C@H]1CC[C@]2(O)C(=O)CO`, the Potency result is “inactive”.

On to `CC(=O)OCC1=C(C(=O)O)N2C(=O)[C@@H](NC(=O)Cc3cccs3)[C@H]2SC1`, for which the Potency entry is “inactive”. As for `COc1cc2c(cc1OC)-c1cc(=Nc3c(C)cc(C)cc3C)n(C)c(=O)n1CC2`, the Potency entry is “inactive”. In the case of `CC(C)(Oc1ccc(CCNC(=O)c2ccc(Cl)cc2)cc1)C(=O)O`, the Potency result is “inactive”. With `CCN(CC)CC(=O)Nc1c(C)cccc1C` the entry was “inactive”; with `CNCCCN1c2ccccc2CCc2ccccc21`, “inactive”; with `CC[N+](C)(C)c1cccc(O)c1`, “inactive”.

Consider `CN(C)C(=O)Oc1ccc[n+](C)c1`, for which the Potency entry was “inactive”. With `CC(=O)[C@@]1(O)CC[C@H]2[C@@H]3CCC4=CC(=O)CC[C@]4(C)[C@H]3CC[C@@]21C` the entry was “inactive”; with `CNCCC(Oc1ccccc1OC)c1ccccc1` (stereo not given), “inactive”.

For `CCCCNc1c(C(=O)OCC)c(C)nc2c1cnn2CC`, the Potency result is “inactive”. Then `CCc1c(C)[nH]c2c1C(=O)C(CN1CCOCC1)CC2` (stereo not given), with “inactive”. With `O=c1[nH]c(=O)n([C@H]2C[C@H](O)[C@@H](CO)O2)cc1Br`, the Potency entry was “inactive”.

For the molecule `CCCCCN(CCCCC)C(=O)C(CCC(=O)O)NC(=O)c1ccc(Cl)c(Cl)c1` (stereo not given), the Potency entry is “inactive”.

With `OC(CCN1CCCCC1)(c1ccccc1)C1CCCCC1` (stereo not given), the Potency result was “inactive”. With `CC(C)[N+](C)(CCOC(=O)C1c2ccccc2Oc2ccccc21)C(C)C` the entry was “inactive”.
